From PubChem
TDP1 cell CPT – DT40-hTDP1 cell growth loss with CPT; chicken DT40 Tdp1-/-;hTDP1 cells + 20 nM CPT, ATP luminescence, 48 h; Potency, µM (highest dose often 46.2 µM), usual class: inhibitors; hit rate 12% among 420,000; AID 686979; further: nearly all actives have a fitted effect of over 55% in size
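Cell growth measured by CellTiter-Glo luminescence after a minimum 48 h, 37 C compound exposure with 20 nM CPT in Tdp1-knockout DT40 cells stably expressing hTDP1, seeded 400/well; qHTS titration format.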
TGFb SMAD3 inh – blocks TGF-b signaling; HepG2 CAGA-GFP TGF-b/SMAD3 reporter, GFP fluorescence, 18 h; TGF-beta stimulated, 500 pg/mL final; Potency, µM (top dose mostly 46.1 µM), actives largely listed as inhibitors; hit rate 1.2% among 410,000; further: nearly all actives have a fitted effect of over 65% in size
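HEPG2 CAGA-GFP, 1000 cells/well; 2 h settle, 37 C; cpd via pin tool; TGF-b 500 pg/mL final; 18 h, 37 C; GFP imaging ex488/em500-530; %Activity normalised to -TGF-b and +DMSO controls; CRC fit, curve class.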
HepG2 viability – HepG2 cytotoxicity, counter-screen for TGF-b inhibitors | HepG2 CAGA-GFP viability, ATP luminescence, 18 h | AID 588856 | hit rate 0.76% among 410,000 | Potency, µM (highest dose often 46.1 µM), actives largely listed as cytotoxic
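CellTiter-Glo luminescence gave cytotoxicity after 18 hours at 37 degrees C. The cells were HepG2 CAGA-GFP in 1% FBS DMEM, stimulated with 500 pg/mL TGF-beta after compound addition. %Activity was normalised to no-cell wells (complete cell-killing) and DMSO (no toxicity), and curves were fitted and classified.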
TDP1 cell noCPT – qHTS for Inhibitors of human tyrosyl-DNA phosphodiesterase 1 (TDP1): qHTS in cells in absence of CPT; DT40 Tdp1-/- hTDP1 cells, no CPT, ATP luminescence, 48 h; Potency, µM (titrated, usually from 46.2 µM), most hits filed as inhibitors; hit rate 15% among 420,000; AID 686978, 2013; further: nearly all actives have a fitted effect of over 55% in size
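Compound effects on proliferation are scored in DT40 Tdp1-/-;hTDP1 cells in the absence of CPT. ATP levels (CellTiter-Glo luminescence) are recorded after a ≥48 hr, 37 °C incubation.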
IL1B secr inh – inflammasome signaling inhibition, IL-1 beta readout. THP-1 LPS/ATP IL-1B secretion, AlphaLISA, 16 h; stronger effect = lower value. activity change, % at 57.5 µM. hit rate 4.7% among 360,000; in the data active means activity change below about -50%; inconclusive means mostly about -30% to -49%
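Secreted IL-1B measured by AlphaLISA bead assay after 16 h compound exposure of THP-1 cells; compounds (final up to 57.5 uM) added 1 h before LPS (250 ng/mL) and ATP (1.25 mM) stimulation; lower signal means less secretion.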
S-ASM inh – inhibitors of human secretory acid sphingomyelinase; P17405; placental ASM, HMU-PC fluorogenic substrate, 60 min; Potency, µM (series often up to 57.5 µM), hits mostly inhibitors; hit rate 0.006% among 340,000
Target sequence (P17405 47-631 limits assumed): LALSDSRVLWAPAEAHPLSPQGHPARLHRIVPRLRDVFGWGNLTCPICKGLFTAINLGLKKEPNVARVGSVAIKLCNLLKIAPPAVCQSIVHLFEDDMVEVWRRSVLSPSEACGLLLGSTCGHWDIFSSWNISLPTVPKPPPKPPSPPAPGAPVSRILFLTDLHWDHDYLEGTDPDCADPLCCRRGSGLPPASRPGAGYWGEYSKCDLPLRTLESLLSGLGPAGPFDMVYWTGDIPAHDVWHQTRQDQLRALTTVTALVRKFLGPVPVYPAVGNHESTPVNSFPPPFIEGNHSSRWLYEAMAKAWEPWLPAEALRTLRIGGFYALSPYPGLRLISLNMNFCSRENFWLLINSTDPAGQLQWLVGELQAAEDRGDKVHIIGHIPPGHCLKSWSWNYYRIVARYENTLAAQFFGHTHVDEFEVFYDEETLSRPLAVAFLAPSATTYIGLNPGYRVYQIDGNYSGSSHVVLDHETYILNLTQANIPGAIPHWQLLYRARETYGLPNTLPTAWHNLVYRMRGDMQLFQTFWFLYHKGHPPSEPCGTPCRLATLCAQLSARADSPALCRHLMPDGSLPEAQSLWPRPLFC
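Fluorogenic HMU-PC substrate (9 uM final) is turned over by placental ASM in 60 min at 37 C after a 10 min compound preincubation. Reaction ended by alkaline stop (pH 10), with fluorescence read at 386/447 nm.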
Each line names hits and unclear results; the compound was inactive in the other large screens. Only some compounds are listed: those with a hit (about 19% of all), similar ones and a draw of the others. Unless noted, the call rests on the fitted dose curve; in most records, active means well fitted curve in the direction sought with a large enough effect; inconclusive means small, poorly fitted or top-dose-only effect, or another doubt; inactive means no such curve, though single readings can be large; an effect the other way counts as inactive or inconclusive.

O=C(COC(=O)c1cc2c(s1)CCCC2)Nc1ccc(Cl)cn1	none
CCN1CCN(C(c2cccc(OC)c2OC)c2nnnn2Cc2ccco2)CC1 (stereo not drawn)	none
CCc1nnc(NC(=O)c2ccccc2NC(=O)C2CCN(C(=O)c3ccco3)CC2)s1	TDP1 cell CPT 14.1µM, TDP1 cell noCPT 11.2µM (no result: IL1B secr inh, S-ASM inh)
CCOC(=O)C1=CCN(S(=O)(=O)c2ccccc2Br)C1c1ccc(Cl)c(Cl)c1 (stereo not drawn)	TDP1 cell CPT inconclusive, TGFb SMAD3 inh inconclusive, TDP1 cell noCPT 18µM (no result: S-ASM inh)
COc1ccc(-c2nc3ccccc3n3c(-c4cccc(C)c4)c4c(=O)n(C)c(=O)n(C)c4c23)cc1OC	TDP1 cell CPT 16µM, TDP1 cell noCPT 18µM (no result: IL1B secr inh, S-ASM inh)
Cc1ccc(NC(=O)N2CCN(c3ccc(Cl)c(Cl)c3)CC2)cc1	TDP1 cell CPT inconclusive, TDP1 cell noCPT 3.26µM (no result: TGFb SMAD3 inh, IL1B secr inh, S-ASM inh)
CCOc1ccc(NC(=O)CCNS(=O)(=O)c2ccc3c(c2)CC(C)N3C(C)=O)cc1 (stereo not drawn)	TDP1 cell CPT 15µM, TDP1 cell noCPT 23µM
CC(=O)NC(c1ccc(F)c(F)c1)c1nc(-c2cccc(C(F)(F)F)c2)cs1 (stereo not drawn)	TDP1 cell CPT inconclusive, TDP1 cell noCPT inconclusive, IL1B secr inh inconclusive (no result: S-ASM inh)
COc1ccc(Cl)cc1NC(=O)c1cc2c(=O)n3ccccc3nc2s1	none (no result: TGFb SMAD3 inh, IL1B secr inh, S-ASM inh)
O=C(c1cc(C(F)(F)F)cc(C(F)(F)F)c1)N1CCC[C@@]2(CCN(c3ccncc3)C2)C1	TDP1 cell noCPT inconclusive (no result: TGFb SMAD3 inh, HepG2 viability, IL1B secr inh, S-ASM inh)
Cc1ccc(N(CCC#N)C(=O)CCl)cc1C	TDP1 cell CPT inconclusive, TGFb SMAD3 inh inconclusive, HepG2 viability 11µM, TDP1 cell noCPT 7.3µM, IL1B secr inh -98
COc1ccccc1CSc1nc2c(c(=O)n(C)c(=O)n2C)n1C	TDP1 cell CPT inconclusive
COc1cc(C2c3cc4c(cc3C(OC3OC5COC(C)O[C@@H]5C(O)C3O)C3COC(=O)C23)OCO4)cc(OC)c1O (stereo partly drawn)	TDP1 cell CPT 0.18µM, TDP1 cell noCPT 0.15µM (no result: TGFb SMAD3 inh, HepG2 viability, IL1B secr inh, S-ASM inh)
O=C(NCc1ccccc1)c1ccc2ccccc2n1	none
CC(C)CC(=O)Nc1ccccc1N1CCN(c2ccc(F)cc2)CC1	TDP1 cell CPT 18µM, TDP1 cell noCPT inconclusive
Cc1ccccc1OCC(=O)OCc1cc(=O)n2nc(C3CCCCC3)sc2n1	none (no result: IL1B secr inh, S-ASM inh)
Cc1cccc(C(=O)N(c2ccccn2)C(C)c2ccco2)c1 (stereo not drawn)	TDP1 cell CPT inconclusive, TDP1 cell noCPT inconclusive
CCOC(=O)CC1CCCCN1C(=O)c1cc(COc2cccc3cnccc23)on1 (stereo not drawn)	TDP1 cell CPT 1.64µM, TDP1 cell noCPT 3.66µM
CCC(NC(=O)c1ccccc1NC(=O)c1ccco1)C(=O)NNC(=O)c1ccc(OC)cc1 (stereo not drawn)	IL1B secr inh -120.0
CC(Nc1cccc([N+](=O)[O-])c1)C(=O)Nc1ccc(S(=O)(=O)N2CCCC2)cc1 (stereo not drawn)	TDP1 cell CPT 15µM, TGFb SMAD3 inh inconclusive, TDP1 cell noCPT 15µM, IL1B secr inh inconclusive
CCOc1ccc(/C=C2\SC(=S)N(CC(=O)N(CCO)C(C)(C)C)C2=O)cc1	TDP1 cell CPT inconclusive, TDP1 cell noCPT inconclusive, IL1B secr inh -123.3
CC(=O)Nc1nnc(C)s1	none
Cn1cccc1/C=N\NC(=O)c1cncc(Br)c1	none (no result: IL1B secr inh)
OCc1nc2ccccc2n1CCOc1ccccc1	TDP1 cell noCPT inconclusive
Cc1ccc(S(=O)(=O)N2CCC[C@H]2C(=O)OCCN2C(=O)c3ccccc3C2=O)cc1	none
CCOc1ccc(NC(=O)CSc2nc3c(oc4ccccc43)c(=O)n2-c2cc(C)cc(C)c2)cc1	TGFb SMAD3 inh inconclusive (no result: IL1B secr inh, S-ASM inh)
